From PubChem BioAssay AID1159614 (National Center for Advancing Translational Sciences (NCATS), 2016) come the findings set out here.

SMILES strings stand for the structures. The campaign covered roughly 45,000 compounds. About 65 (0.1%) were called active. Only a selection was taken, and actives are over-represented in it overall. A number with no mark means an inactive call. The call rests on the fitted dose curve; in most records, active means well fitted activation curve with a large enough effect; inconclusive means small, poorly fitted or top-dose-only effect; inactive means no such curve, though single readings can be large or run the other way.

Sequence of Galactocerebrosidase (Homo sapiens) (P54803 whole entry G286D): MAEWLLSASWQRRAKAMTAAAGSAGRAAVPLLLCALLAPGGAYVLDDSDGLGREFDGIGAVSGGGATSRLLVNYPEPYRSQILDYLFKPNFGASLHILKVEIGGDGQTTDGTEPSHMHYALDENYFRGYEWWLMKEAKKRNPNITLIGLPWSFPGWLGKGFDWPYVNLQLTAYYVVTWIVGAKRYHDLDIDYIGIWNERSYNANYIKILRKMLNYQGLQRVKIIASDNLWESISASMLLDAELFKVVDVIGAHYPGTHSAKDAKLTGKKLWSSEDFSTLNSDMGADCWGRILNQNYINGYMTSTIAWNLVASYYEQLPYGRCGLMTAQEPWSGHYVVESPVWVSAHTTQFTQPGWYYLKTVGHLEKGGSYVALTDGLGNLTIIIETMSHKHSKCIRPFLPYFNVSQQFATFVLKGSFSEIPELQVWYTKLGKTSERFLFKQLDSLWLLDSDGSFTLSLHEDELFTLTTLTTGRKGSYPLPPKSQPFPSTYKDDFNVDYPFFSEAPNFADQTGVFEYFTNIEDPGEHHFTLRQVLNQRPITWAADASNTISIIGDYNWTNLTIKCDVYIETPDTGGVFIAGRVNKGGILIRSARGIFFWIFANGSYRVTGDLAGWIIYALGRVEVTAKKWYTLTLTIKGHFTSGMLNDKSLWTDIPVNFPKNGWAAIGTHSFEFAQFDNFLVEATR

The experiment addresses Galactocerebrosidase (Homo sapiens) (UniProt P54803). The experiment can be described thus: A Novel Cell-Based Assay to Identify Small Molecules for B -Galactocerebrosidase. Further: 0% is about no effect; nearly all actives have a fitted effect of over 65% in size. The settings on record: 145M-Twi-hGALC-G270D cells (Twitcher mouse brain line with human GALC G270D), HMU-beta-Gal fluorescence, 48 h; series mostly up to 57.5 µM; activation: at the top concentration. The source says:
Lysosomal storage diseases (LSDs) are caused by genetic mutations in genes encoding proteins important for normal lysosomal function. Globoid cell leukodystrophy (GLD), mostly known as Krabbe disease, is a prototype of the neurological LSDs caused by deficiency of beta-galactocerebrosidase (GALC). In brain specimens of GLD patients, psychosine levels are substantially elevated. At elevated concentrations, psychosine becomes cytotoxic to neuronal cells, particularly to oligodendrocytes (OLG), neural cells responsible for myelin formation. Therefore, the biochemical disturbances in GLD are manifested by different degrees of brain demyelination resulting in a broad spectrum of neurological manifestations. Most of the FDA-approved therapies are based on enzyme replacement therapeutic (ERT) agents, which treat non-neurological symptoms of Gaucher disease, Fabry disease, few mucopolysaccharidoses and Pompe disease. Unfortunately, in GLD, a primarily neurological LSD, ERT agents, as large molecular weight molecules unable to cross the blood-brain barrier, which makes this an inefficacious therapeutic approach. In GLD, increasing the residual GALC activity just above the critical threshold (~10% of wild type enzymatic activity), the cytotoxic levels of psychosine will be reduced, avoiding the OLGs apoptosis and the subsequent demyelination process. This will translate in disease stabilization and amelioration of GLD patient symptoms.
A cell-based assay in 1,536-well plate format was developed to implement a quantitative high-throughput screening (qHTS) assay using GLD-disease relevant cells to identify small molecules that produce enhancements of the residual enzymatic activity levels of mutants GALC found and prevalent in GLD patients. Compounds that are active may therefore have some therapeutic application for GLD. After the treatment of live cells for a determined period, using a fluorescent GALC specific substrate, the mutant residual GALC activity is measured. This cell-based qTHS assay was used to screen part of the MLPCN library for small molecule able to increase the mutant GALC enzymatic activity. In this assay, increased fluorescent signal corresponds to enhanced levels of mutant GALC residual enzymatic activity. Activation is the desired outcome for this assay.
NIH Chemical Genomics Center [NCGC]
NIH Molecular Libraries Probe Centers Network [MLPCN]
Assay Submitter (PI): Gustavo Maegawa MD,PhD, University of Florida, Gainesville, FL
2)#Two cell lines were established for the assay: 145M-Twi-hGALC-G270D (brain-derived Twitcher cell line stably expressing human GALC-G270D) and 145M-Twi-hGALC-WT (same 145M-Twi stably expressing human GALC wild type). The Twitcher is the murine C57B/6 model for GLD with naturally occurring homozygous nonsense GALC mutation. The 145M-Twi cell line was established at Maegawa lab (Ribbens J et al 2014).
a.#Media: DMEM/F12 (1:1) with 10% fetal bovine-serum (FBS) with penicillin/streptomycin (PS-1X - 100 I.U./mL of penicillin+100 ug/mL of streptomycin).
b.#The 6-Hexadecanoylamino-4-methylumbelliferyl-b-D-galactoside (HMU-B-gal) substrate was prepared as per Wiederschain et al 1992. Using 20-mL borosilicate tubes, 2.20 mg of HMU-b-Gal was added in each tube to prepare substrate-film with a final air-nitrogen stream evaporation to remove all diluent solvents.
c.#The HMUb-Gal substrate buffer consists of 0.2 M Na2HPO4 (sodium phosphate dibasic)/ 0.1 M Citric Acid with the pH adjusted to 5.2 using HCl. Sodium Azide at 0.02% and Sodium Taurocholate (NaTC) at 1 mg/mL were added to this substrate buffer.
d.#The HMU-b-Gal stopping buffer consist of 0.5 M NaHCO3 (sodium bicarbonate) /0.5 M Na2CO3 (sodium carbonate). […] Triton X-100 at 0.25% was added.
4)#Preparation of HMU-b-Gal substrate tubes
Adding 18.6 mL of the HMUb-Gal substrate buffer to each 20-mL tube (2.20 mg of HMU-b-Gal) will reach a concentration of 0.2 mM. Vortex well the tube until the solution is fully homogenized (clear cloudy solution). […]
`CCOC(=O)Cn1c(=O)n(C2CCCCC2)c2nc(-c3cccc(OC)c3)nc(C(N)=O)c21`: the “activation” value is -10.1%.

`COc1cc(NC(=O)c2nn(-c3ccc(C)cc3)c(=O)c3c2c2ccccc2n3C)cc(OC)c1OC`: the “activation” value was -20.9%. Take `CCOC(=O)c1ccc(-c2ccc(/C=C(\C#N)C(=O)Nc3ccc(C)cc3)o2)cc1`: the “activation” value was -11.5%. For `Cc1cccc(N2CCN(C(=O)CCSCc3ccccc3F)CC2)c1C`, the “activation” value is -9.85%. Take `CCC(=O)N1c2ccccc2CC1C(=O)N1CCN(c2ccccc2)CC1` (centres undefined): the “activation” value was 11.7%. On to `Cc1cccc(OCCSc2nc3ccc(NC(=O)COc4ccccc4C)cc3s2)c1`, for which the “activation” value was -6.58%. With `Cc1ccc(-n2ncc3c(=O)n(Cc4cccc(C(F)(F)F)c4)cnc32)cc1C`, the “activation” value was -13.3%. As for `Cc1ccc(-n2c(SCC(=O)c3ccccc3)nc3c([nH]c4ccccc43)c2=O)cc1`, the “activation” value was 3.45%. Regarding `Cc1ccccc1-c1nc(CS(=O)(=O)CC(=O)Nc2cc(Cl)cc(Cl)c2)c(C)o1`, the “activation” value was -3.85%. The result for `Cc1ccc(-c2nnc3c4ccccc4c(C)nn23)cc1NC(=O)c1cccc(Br)c1` reads -7.24%. `CCc1nccn1S(=O)(=O)c1cc(Br)ccc1Br`: the “activation” value was -5.8%. As for `Cc1ccc(Oc2c(C(F)(F)F)oc3c(CN4CCCCC4)c(O)ccc3c2=O)cc1`, the “activation” value was -11.8%. For the molecule `Cc1ccc(Cn2c(CCCNC(=O)C3CCCCC3)nc3ccccc32)cc1`, the “activation” value is -11.3%. The result for `Cc1ccc2cccc(NC(=O)c3ccc(OC(C)C)cc3)c2n1` reads -11.4%; that for `COc1ccc(C)cc1Nc1nc2ccccc2c2nnc(C)n12`, -10.1%; that for `COc1cccc(Cn2c(CNS(=O)(=O)c3ccc(Cl)s3)nc3cccnc32)c1`, 7.72%.

In the case of `COc1cccc(NC(=O)CCNS(=O)(=O)c2ccc3c(c2)oc(=O)n3C)c1`, the “activation” value was -7.1%. The result for `CC(=O)c1ccc(NC(=O)CSc2nc(-c3ccccc3F)nc3c2c(=O)n(C)c(=O)n3C)cc1` reads -7.96%. For the molecule `Cc1cccc(Nc2cc(C)nc(-n3nc(C)cc3C)n2)c1`, the “activation” value was -8.54%. As to `Cc1ccc(NC(=O)CSc2nc3ccccc3c3nc(CCn4cncc4C)nn23)cc1F`, the “activation” value was -12.2%.

As to `CCC(=O)Nc1cccc(C(=O)OCc2cc(=O)n3nc(CC)sc3n2)c1`, the “activation” value was -6.34%. As to `CCOC(=O)c1c(C)n(S(=O)(=O)c2ccc(C)cc2C)c2ccc(NS(=O)(=O)c3ccc(C)cc3C)cc12`, the “activation” value is -2.18%. To `COc1ccc(OCCCn2c(C)nc3cc(C)c(C)cc32)cc1` belongs -10.3%. With `CCOc1ccc(Nc2nc3c(S(=O)(=O)c4cccc(Cl)c4)nnn3c3ccsc23)cc1`, the “activation” value is -14.5%. For the molecule `COc1cccc(NC(=O)Nc2ccc3c(c2)N(C)C(=O)c2ccccc2S3)c1`, the “activation” value is -12.1%. The result for `COC(=O)c1nc(Cl)c(Cl)nc1N` reads -15.2%. The result for `CN1CCN(C(CNC(=O)c2ccccc2F)c2ccc3c(c2)OCO3)CC1` (centres undefined) reads -6.11%; that for `CCOc1ccccc1NC(=O)CCS(=O)(=O)c1cccc2nsnc12`, 2.29%; that for `CCOc1ccc(-c2cc3c(=O)n(CC(=O)NCc4ccc(OC)cc4)ccn3n2)cc1`, -15.5%. To `Cc1cc(NC(=O)c2ccc(-c3ccc(Cl)cc3)o2)cc(-c2nc3ncccc3o2)c1O` belongs -5.71%; to `Cc1ccc(NC(=O)c2ccc(CN3CC(=O)N4CCCCC4C3=O)cc2)c(Cl)c1` (centres undefined), -34.4%; to `CN(Cc1ccccc1)c1ccc(-c2nc(-c3ccccc3)no2)cc1[N+](=O)[O-]`, -39.7%. Take `O=C(CSc1oc(-c2ccco2)nc1S(=O)(=O)c1ccccc1)c1ccc(Cl)cc1`: the “activation” value was -25.8%. The result for `Cc1ccccc1C(=O)Nc1nnc(S(=O)(=O)N(C)c2ccc(Cl)cc2)s1` reads 6.13%. To `O=c1[nH]c2cc(Br)ccc2n2cccc12` belongs -12.7%; to `CCc1ccc2ncc3c(-c4ccc(C)cc4)nn(CC(=O)NCc4ccccc4)c3c2c1`, -22.7%. Consider `COc1ccc(-c2cn3nc(N4CCCC(C(=O)NCCCOC(C)C)C4)sc3n2)cc1` (centres undefined), for which the “activation” value was -13.8%. For `CCn1cc2nc(SCc3cccc(F)c3)n(CCc3ccccc3)c(=O)c2n1`, the “activation” value was -27.4%. To `O=C(Nc1nc2c(s1)CCCC2)c1ccccc1F` belongs -19%; to `O=C(CN1C(=O)c2cccnc2Oc2ccc(Cl)cc21)NCCc1ccccc1`, 2.45%; to `Nc1ncc(S(=O)(=O)Nc2ccc(OC(F)(F)F)cc2)cn1`, -4.92%. As for `COCCNC(=O)CCCN1C(=O)c2ccccc2Sc2ncccc21`, the “activation” value is -7.98%. To `COc1cccc(CN2CCc3nc(SCC(=O)Nc4ccccc4)[nH]c(=O)c3C2)c1` belongs -3.87%; to `CC(=O)Nc1ccc2nc(SCCOc3cc(C)cc(C)c3)sc2c1`, -29.8%. Take `COc1ccc(S(=O)(=O)NCC(c2ccc(N(C)C)cc2)N2CCc3ccccc32)cc1OC` (centres undefined): the “activation” value was 7.29%. To `CC(C)(C)C1CCc2c(sc(NC(=O)c3ccccc3F)c2C(=O)N2CCCCC2)C1` (centres undefined) belongs -13.1%; to `COc1ccc(-c2cn3c(n2)sc2cc(C(=O)Nc4ccc(F)cc4)ccc23)cc1`, 0.197%; to `COc1ccc(CNC(=O)c2ccc3c(O)c(S(=O)(=O)c4ccccc4)c(=O)[nH]c3c2)cc1`, -15.3%. Regarding `O=C(Nc1ccc(OC(F)(F)F)cc1)C1CCCN(S(=O)(=O)c2ccc(Br)s2)C1` (centres undefined), the “activation” value was -10.7%.
